Test results from publication PMC4081100, “A DNA-binding-site landscape and regulatory network analysis for NAC transcription factors in Arabidopsis thaliana”.

Target: T1, GST-VND7 NAC domain (Arabidopsis thaliana, UniProt Q9C8W9 9-158)
T1 sequence: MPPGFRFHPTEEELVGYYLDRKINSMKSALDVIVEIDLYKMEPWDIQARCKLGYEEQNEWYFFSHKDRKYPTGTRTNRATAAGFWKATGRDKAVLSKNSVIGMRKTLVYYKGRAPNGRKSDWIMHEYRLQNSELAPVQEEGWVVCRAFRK
Test: universal protein binding microarray (PBM); transcription factors of Arabidopsis thaliana; high values mean tight binding
Details: protein: recombinant; tags: GST; chain copies: 2; dsDNA, one strand shown
Procedure, shortened: (§1)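 Protein amounts were determined by A280 or anti-GST western blot after glutathione–Sepharose 4B purification of GST-tagged proteins induced in cells, with zinc acetate included for zinc-finger proteins. Duplicate runs at 200 to 500 nM final were done on custom all-10-mer Agilent 4 × 180K arrays made double-stranded by primer extension. The normalised enrichment score (E-score) over gapped and ungapped 8-mers is the measure of binding.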

Sequence | binding signal [E-score]
AGTCAACT | 0.0783
AGGTCAAA | 0.0735
AAGTCTTC | 0.0783
AGTCGTGC | 0.273
ACACGGTA | 0.123
GTTGACAA | 0.0726
CCACGGAA | 0.316
GTTGGTCA | 0.0967
GCACGGTA | 0.122
GTCAATCA | 0.114
AGAGGGAA | 0.0972
AGAGTCAA | 0.0931
CTAGTCAA | 0.08
AAAGTCGT | 0.176
ACACGGCT | 0.321
TACAGTCA | 0.0649
CACGGCTC | 0.377
ATAGTCAA | 0.12
GTCAAATA | 0.139
ATATTGAC | 0.0695
AATGTCAA | 0.0638
TGACTAAA | 0.0902
AATAGTCA | 0.143

Target: GST-WRKY1(266-371) (Arabidopsis thaliana, UniProt Q9SI37 266-371)
Test: as above
Details: protein: recombinant; tags: GST; dsDNA, one strand shown
Procedure, shortened: as §1

Sequence of GST-WRKY1(266-371) (Q9SI37 266-371): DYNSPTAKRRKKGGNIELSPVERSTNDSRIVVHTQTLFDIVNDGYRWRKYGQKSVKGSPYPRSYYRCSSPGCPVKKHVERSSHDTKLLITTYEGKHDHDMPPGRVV

Sequence | binding signal [E-score]
AGTCAACT | 0.486
TATGACCA | 0.424
CAAGACCA | 0.408
AGGTCAAA | 0.482
ATTGGTCA | 0.454
AAGTCTTC | 0.429
AGTCGTGC | 0.294
TGGTCAAA | 0.491
GTTGACAA | 0.446
ATGGTCAA | 0.485
GTTGGTCA | 0.448
AATGGTCA | 0.434
CTATTGAC | 0.451
GTCAATCA | 0.435
AGAGTCAA | 0.48
CTTGACCA | 0.484
TCTGGTCA | 0.455

Sequence | binding signal [E-score]
GTGGTCAA | 0.489
CTAGTCAA | 0.474
TTCGTCAA | 0.437
AAAGTCGT | 0.429
TACAGTCA | 0.404
CATGGTCA | 0.443
CTTGACTC | 0.466
ATAGTCAA | 0.473
GTCAAATA | 0.461
ATATTGAC | 0.453
AATGTCAA | 0.404
GGATTGAC | 0.459
TGACTAAA | 0.42
AGTCAATC | 0.468
ATTGACTA | 0.466
AATAGTCA | 0.413
